In PubChem BioAssay (NCATS):
Values joined by “and” are separate entries in the source; they are usually repeats but may differ in a detail not shown here. Equal values may be shown once. Results filed as inconclusive are left out. Unmarked numbers belong to inactive results. Active and inactive are the calls of the source. Calls come from the whole dose curve; as a rule, active = well fitted curve in the direction sought with a large enough effect; inconclusive = small, poorly fitted or top-dose-only effect, or another doubt; inactive = no such curve, though single readings can be large; an effect the other way counts as inactive or inconclusive.

Assays:
CRL-7250 [1] = test: Cytotoxic Profiling of Annotated Libraries Using Quantitative High-Throughput Screening (AID 1296008); conditions: Five cell lines viability, CellTiter-Glo ATP luminescence, 48-72 h; max response: hits give low values; note: nearly all actives have a fitted effect of over 60% in size; note: potency is the fitted concentration of half-maximal effect; for max response: % is set by controls: 0 for no effect and ±100 for the full control effect
How it was run: (§1)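 Cytotoxicity was measured as CellTiter-Glo ATP luminescence, read after 10 min at room temperature. Compound treatment of the cells lasted 48 or 72 hr at 37 degrees Celsius in a qHTS format.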

HaCat [2] = test: as above; conditions: Five cell lines viability, CellTiter-Glo ATP luminescence, 48-72 h; max response: hits give low values
How it was run: as §1

KB-3-1 = test: as above; conditions: Five cell lines viability, CellTiter-Glo ATP luminescence, 48-72 h; max response: hits give low values
How it was run: as §1

HACAT [3] = test: qHTS assay to identify novel small-molecules to repurpose for Merkel cell carcinoma treatment (AID 1296009); conditions: MCC and control cell lines, CellTiter-Glo viability, 72 h; at 44.8 µM (top of the series) unless noted; note: nearly all actives have a fitted effect of over 60% in size; note: potency is the fitted concentration of half-maximal effect
How it was run: (§2)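 Cell viability measured by CellTiter-Glo following 72 hr compound treatment at 37 degree celsius, with NPC and MIPE libraries tested in 8- and 11-point concentration series.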

MCC-13 = test: as above; conditions: MCC and control cell lines, CellTiter-Glo viability, 72 h; series mostly up to 46 µM
How it was run: as §2

MCC-26 = test: as above; conditions: MCC and control cell lines, CellTiter-Glo viability, 72 h; series mostly up to 46 µM
How it was run: as §2

MKL-1 = test: as above; conditions: MCC and control cell lines, CellTiter-Glo viability, 72 h; series mostly up to 46 µM
How it was run: as §2

MKL-2 = test: as above; conditions: MCC and control cell lines, CellTiter-Glo viability, 72 h; series mostly up to 46 µM
How it was run: as §2

UISO = test: as above; conditions: MCC and control cell lines, CellTiter-Glo viability, 72 h; series mostly up to 46 µM
How it was run: as §2

WaGa = test: as above; conditions: MCC and control cell lines, CellTiter-Glo viability, 72 h; series mostly up to 46 µM
How it was run: as §2

HEK293 = test: Cytotoxic Profiling of Annotated Libraries Using Quantitative High-Throughput Screening (AID 1296008); conditions: Five cell lines viability, CellTiter-Glo ATP luminescence, 48-72 h; max response: hits give low values; note: nearly all actives have a fitted effect of over 60% in size; note: potency is the fitted concentration of half-maximal effect; for max response: % is set by controls: 0 for no effect and ±100 for the full control effect
How it was run: as §1

NIH3T3 [4] = test: as above; conditions: Five cell lines viability, CellTiter-Glo ATP luminescence, 48-72 h; max response: hits give low values
How it was run: as §1

NIH3T3 [5] = test: qHTS assay to identify novel small-molecules to repurpose for Merkel cell carcinoma treatment (AID 1296009); conditions: MCC and control cell lines, CellTiter-Glo viability, 72 h; at 44.8 µM (top of the series) unless noted; note: nearly all actives have a fitted effect of over 60% in size; note: potency is the fitted concentration of half-maximal effect
How it was run: as §2

C33A = test: Primary qHTS to identify gynecologic anti-cancer compounds using libraries of approved drugs and bioactive compounds (AID 1345084); conditions: Gynecologic cancer cell panel viability, ATPlite luminescence, 48 h; series mostly up to 57.5 µM; note: % is set by controls: 0 for no effect and ±100 for the full control effect; nearly all actives have a fitted effect of over 55% in size
How it was run: (§3)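 Cells, 1,000 per well, were allowed to settle for 16 h at 37 C before compound addition. Five concentrations were tested for 48 h, and viability was read by ATPlite luminescence after 15 min at room temperature.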

CAOV3 = test: as above; conditions: Gynecologic cancer cell panel viability, ATPlite luminescence, 48 h; series mostly up to 57.5 µM
How it was run: as §3

W2 = test: qHTS profiling for inhibitors of Plasmodium falciparum proliferation (AID 504749); conditions: P. falciparum in erythrocytes, SYBR Green DNA, 72 h; series mostly up to 28.7 µM
How it was run: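 In a 72 h erythrocytic culture (37 C, humidified, 5% CO2) at 2.5% hematocrit and 0.3% starting parasitemia, compounds were tested; SYBR Green I in detergent lysis buffer stained parasite DNA overnight.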

CRL-7250 [6] = test: qHTS assay to identify novel small-molecules to repurpose for Merkel cell carcinoma treatment (AID 1296009); conditions: MCC and control cell lines, CellTiter-Glo viability, 72 h; at 44.8 µM (top of the series) unless noted; note: nearly all actives have a fitted effect of over 60% in size; note: potency is the fitted concentration of half-maximal effect
How it was run: as §2

## C[C@](O)(COc1ccc(C#N)cc1)C(=O)Nc1ccc(C#N)c(C(F)(F)F)c1
CRL-7250 [1]
  max response: -6.61%
HaCat [2]
  outcome: inactive
KB-3-1
  max response: -23.6%
HACAT [3]
  outcome: inactive
MCC-13
  Potency: inactive
MCC-26
  Potency: inactive
MKL-1
  Potency: inactive
MKL-2
  Potency: inactive
UISO
  Potency: inactive
WaGa
  Potency: inactive

## N=c1c2c(-c3ccccc3)c(-c3ccccc3)n(Cc3ccccc3)c2ncn1C1CCC(O)CC1 (stereo not given)
HEK293
  Potency: 0.418 µM (active)
HaCat [2]
  max response: -23%
NIH3T3 [4]
  max response: -14.3%
MCC-26
  Potency: inactive
MKL-1
  Potency: 18.7 µM (active)
MKL-2
  Potency: 14.8 µM (active)
UISO
  Potency: 3.72 µM (active)
WaGa
  Potency: 2.64 µM (active)

## COc1ccc(C(=O)c2c(C)n(CCN3CCOCC3)c3cc(I)ccc23)cc1
CRL-7250 [1]
  max response: 4.04%
HaCat [2]
  outcome: inactive
NIH3T3 [4]
  outcome: inactive
HACAT [3]
  outcome: inactive
MCC-13
  Potency: inactive
MCC-26
  Potency: inactive
MKL-2
  Potency: 1.48 µM (active)
NIH3T3 [5]
  outcome: inactive
WaGa
  Potency: inactive

## Oc1ccc2c3c1O[C@H]1[C@@H](O)C=C[C@H]4[C@@H](C2)NCC[C@@]341
CRL-7250 [1]
  max response: -20.7%
HaCat [2]
  max response: -5.53%
KB-3-1
  max response: -5.17%
NIH3T3 [4]
  max response: -2.9%
MCC-13
  Potency: inactive
MCC-26
  Potency: inactive
UISO
  Potency: inactive
WaGa
  Potency: 25 µM (active)
C33A
  Potency: inactive
CAOV3
  Potency: inactive

## Cc1c(N)nc([C@H](CC(N)=O)NC[C@@H](N)C(N)=O)nc1C(=O)N[C@H](C(=O)N[C@@H](C)[C@H](O)[C@@H](C)C(=O)N[C@@H](C(=O)NCCc1nc(-c2nc(C(=O)NCCC[S+](C)C)cs2)cs1)[C@@H](C)O)C(O[C@H]1O[C@H](CO)[C@H](O)[C@@H](O)[C@@H]1O[C@H]1O[C@H](CO)[C@@H](O)[C@H](OC(N)=O)[C@H]1O)c1cnc[nH]1 (stereo not given in full)
CRL-7250 [1]
  Potency: 10.5 µM (active)
NIH3T3 [4]
  Potency: 1.18 µM (active)
MKL-2
  Potency: inactive
WaGa
  Potency: 3.72 µM (active)

## N#C[C@H](O[C@@H]1O[C@H](CO[C@@H]2O[C@H](CO)[C@H](O)[C@H](O)[C@H]2O)[C@H](O)[C@H](O)[C@H]1O)c1ccccc1
HEK293
  Potency: 23.5 µM (active)
MCC-26
  Potency: inactive

## O=S(=O)(CC1CS1)c1ccc(Oc2ccccc2)cc1 (stereo not given)
CRL-7250 [1]
  max response: -6.75%
HaCat [2]
  max response: 3.29%
KB-3-1
  max response: 0.22%
NIH3T3 [4]
  max response: -6.16%
MCC-13
  Potency: inactive
MKL-1
  Potency: 23.5 µM (active)
MKL-2
  Potency: 16.6 µM (active)
WaGa
  Potency: 20.9 µM (active)

## O=[N+]([O-])c1cc([N+](=O)[O-])c2ccccc2c1
HaCat [2]
  outcome: inactive
KB-3-1
  max response: -6.84%
NIH3T3 [4]
  max response: 4.23%
HACAT [3]
  outcome: inactive [at 92 µM]
MCC-13
  Potency: inactive
MCC-26
  Potency: inactive
MKL-1
  Potency: inactive
MKL-2
  Potency: inactive
CAOV3
  Potency: inactive

## C[C@]12CCC(=O)C(O)=C1CC[C@@H]1[C@H]3CCC(=O)[C@@]3(C)CC[C@@H]12
W2
  Potency: inactive
CRL-7250 [1]
  max response: -0.395%
HaCat [2]
  max response: -3.05%
KB-3-1
  max response: 3.15%
NIH3T3 [4]
  max response: 4.69%
MCC-13
  Potency: inactive
MCC-26
  Potency: inactive
MKL-1
  Potency: inactive
MKL-2
  Potency: inactive
UISO
  Potency: inactive
WaGa
  Potency: inactive

## CC=C(C)C(=O)O[C@H]1C(C)=C2[C@@H]3OC(=O)[C@@](C)(O)[C@@]3(O)[C@@H](OC(=O)CCC)C[C@](C)(OC(C)=O)[C@@H]2[C@@H]1OC(=O)CCCCCCC
CRL-7250 [1]
  Potency: 0.148 µM (active)
HaCat [2]
  Potency: 8.33 µM (active)
NIH3T3 [4]
  Potency: 0.0187 µM (active)
MCC-13
  Potency: 1.87 µM (active)
MCC-26
  Potency: 1.32 µM (active)
MKL-1
  Potency: 11.8 µM (active)
MKL-2
  Potency: 3.72 µM (active)
UISO
  Potency: 0.235 µM (active)
WaGa
  Potency: 1.66 µM (active)

## COC1=CC(C)=C[C@@H](C)[C@@H](O)[C@@H](C)CC(C)=CC=C[C@H](OC)[C@H]([C@@H](C)[C@@H](O)[C@H](C)[C@@]2(O)C[C@@H](O)[C@H](C)[C@@H](C(C)C)O2)OC1=O
HEK293
  Potency: 0.0118 µM (active)
KB-3-1
  Potency: 0.0059 µM (active)
NIH3T3 [4]
  Potency: 0.0148 µM (active)
MCC-13
  Potency: 0.166 µM (active)
MCC-26
  Potency: 4.69 µM (active)
MKL-1
  Potency: 0.118 µM (active)
MKL-2
  Potency: 0.105 µM (active)
UISO
  Potency: 0.0418 µM (active)
WaGa
  Potency: 0.118 µM (active)

## Cc1c(C(=O)Nc2cccc(C(F)(F)F)c2)cc(-c2ccccc2)n1CCCN1CCOCC1
CRL-7250 [1]
  max response: -26% and -3.59%
KB-3-1
  max response: -13.2%
NIH3T3 [4]
  max response: -26.5% and -21.7%
MCC-13
  Potency: inactive
MKL-1
  Potency: inactive
C33A
  Potency: inactive

## CO/C=C(/C(=O)OC)c1ccccc1Oc1cc(Oc2ccccc2C#N)ncn1
CRL-7250 [1]
  Potency: 19.3 µM (active)
NIH3T3 [4]
  Potency: 6.86 µM (active)
MCC-26
  Potency: inactive
MKL-2
  Potency: 13.7 µM (active)

## CC(C)(C)c1cc(C=C(C#N)C#N)cc(Br)c1O
CRL-7250 [1]
  outcome: inactive
HaCat [2]
  max response: 3.48%
NIH3T3 [4]
  outcome: inactive
CRL-7250 [6]
  outcome: inactive
MCC-13
  Potency: inactive
MCC-26
  Potency: inactive
MKL-1
  Potency: inactive
MKL-2
  Potency: inactive
NIH3T3 [5]
  outcome: inactive
UISO
  Potency: inactive
WaGa
  Potency: inactive
